# Data as given in paper PMC4552634, “A New Set of Chemical Starting Points with Plasmodium falciparum Transmission-Blocking Potential for Antimalarial Drug Discovery” (PLoS ONE, 2015).
# Screen size: about 13,000 compounds; about 3,200 (25%) showed an effect of 50% or more. The list shows a part of the results.
# Test system: P. falciparum stage V gametocytes
# Design: BacTiter-Glo ATP luminescence viability of purified stage V gametocytes in 384-well plates, per cent inhibition versus DMSO
# Settings: 48 h, 5 µM; inhibitor
row,SMILES,% Inhibition [%]
1,NC(=O)C1CCN(Cc2ccc(-c3ccc(-c4nc5cc(C(F)(F)F)ccc5[nH]4)cc3)cc2)CC1.O=C(O)C(F)(F)F [TCMDC-132692],-81.89
2,CN(CCN(C)C(=O)NCc1ccccc1)C(=O)NCc1ccccc1 [TCMDC-138997],-5.894
3,CCc1nc(N)nc(N)c1-c1ccccc1 [TCMDC-124296],-28.74
4,CN1CCC(C(=O)Nc2cccc(-c3ccc(-c4nc5cc(C(F)(F)F)ccc5[nH]4)s3)c2)CC1 [TCMDC-132184],18.99
5,CN1CCN(CC(=O)Nc2ccc(-c3csc(-c4nc5ccccc5[nH]4)c3)cc2)CC1 [TCMDC-132392],-27.46
6,COc1cc(C(=O)Nc2ccc3nc(N4CCN(C)CC4)cc(C)c3c2)cc(OC)c1OC [TCMDC-123591],10.02
7,Cc1cnc(NCC2CCCCC2)nc1NCC(=O)Nc1ccccc1 [TCMDC-134753],-41.32
8,Fc1ccc(Nc2ccnc3cc(-c4ccc(CNCCN5CCOCC5)o4)ccc23)c(Cl)c1 [TCMDC-138451],28.52
9,CN(C)c1ccc2nc(N)nc(N)c2c1Cl [TCMDC-137862],-17.95
10,O=C(N[C@@H](CC1CCCCC1)C(=O)NCc1cccc2ccccc12)c1ccc(O)c(-c2ccc(Cl)c(Cl)c2)c1 [TCMDC-140879],41.81
11,CN(C)CC(=O)N(Cc1ccc(Cl)c(Cl)c1)Cc1csc(-c2ccc(CNCc3ccccc3)cc2)n1 [TCMDC-141814],21.62
12,C1=CN(Cc2ccccc2)C=CC1=C1C=Nc2ccccc21 [TCMDC-138319],1.652
13,Cc1nn(CCOC(=O)NC(NCC2COc3ccccc3O2)C(Cl)(Cl)Cl)cc1[N+](=O)[O-] (stereo not shown) [TCMDC-124139],72.15
14,O=C(Nc1ccc(C(F)(F)F)cc1)NC1CCN(c2ccnc3ccccc23)CC1 [TCMDC-133587],54.56
15,CCOC(=O)c1ccc(N=C2SC(=Cc3cc(Br)ccc3O)C(=O)N2C)cc1 [TCMDC-125656],2.309
16,CC(=O)Nc1cccc(C(=O)Nc2cccc(-c3ccc(-c4nc5ccc(F)cc5[nH]4)cc3)c2)c1 [TCMDC-132139],-25.67
17,COc1ccc2nc(N)nc(C)c2c1 [TCMDC-123907],15.32
18,Nc1c2c(nc3ccc(NC(=O)CCCc4ccccc4)cc13)CCCC2 [TCMDC-139057],98.45
19,CCN(Cc1cccc2ccccc12)c1ccc2nc(N)nc(N)c2c1 [TCMDC-137765],-46.6
20,Nc1ncnc2cc(-c3cccc(S(N)(=O)=O)c3)sc12 [TCMDC-135294],-17.5
21,O=C(Nc1ccccc1F)NC1CCN(c2ccnc(Nc3ccc(F)cc3)n2)C1 (stereo not shown) [TCMDC-133603],-76.2
22,O=C(NC1CCCC1)c1ccc(N2CCC(NCc3cc4cc(Cl)ccc4[nH]3)CC2)cc1 [TCMDC-124662],-4.187
23,COc1cc2ncnc(NCCc3ccccc3Cl)c2cc1OC [TCMDC-139495],5.438
24,O=C(Nc1cccc(CN2CCCN(Cc3ccc4c(c3)OCO4)CC2)c1)c1ccc(Cl)c(Cl)c1 [TCMDC-141820],-97.11
25,CCN(CCCN1CCCCC1)c1cc(C)nc(Nc2ccc(C)c(C)c2)n1 [TCMDC-132440],22.96
26,CC(=O)N1CCN(c2ccc(NC(=O)c3oc(-c4ccccc4)nc3C(F)(F)F)cn2)CC1 [TCMDC-135142],-12.47

row,SMILES,% Inhibition [%]
1,Oc1cc(Nc2ccnc3cc(-c4cccc(CN5CCOCC5)c4)ccc23)c(F)cc1Cl [TCMDC-138434],12.33
2,CN(C)CCCN(C)c1cccc2c1nc(-c1cccnc1)n2CCNCc1ccccc1 [TCMDC-133440],88.37
3,O=S(=O)(Nc1ccc(CCN2CCCCC2CCN2CCCC2)cc1)c1cccc2cccnc12 (stereo not drawn) [TCMDC-134096],43.66
4,CC(C)Oc1ccc(CCCON2C(N)=NC(N)=NC2(C)C)cc1 [TCMDC-131759],12.88
5,COc1cc2nc(N3CCC(CNC(=O)/C=C/c4cccc(C)c4)CC3)nc(N)c2cc1OC [TCMDC-138156],-2.985
6,CN(C)CCN(C)Cc1cccc(-c2ccc3c(Nc4cc(O)c(Cl)cc4F)ccnc3c2)c1 [TCMDC-138432],25.38
7,COCCNc1nc(N2CCC(CNC(=O)c3ccc(-c4ccc(C(=O)N(C)C)cc4C)cc3)CC2)nc2cc(OC)c(OC)cc12 [TCMDC-138729],5.197
8,CC(C)Nc1nc(NCCc2cnc[nH]2)nc(NCc2ccc(Cl)c(Cl)c2)n1 [TCMDC-139747],6.944
9,C=CCOc1ccccc1CNCC(O)c1cc(Br)cs1 (stereo not shown) [TCMDC-140498],-6.926
10,NC(N)=NN=Cc1ccc2c(c1)Cc1ccccc1-2 [TCMDC-137360],-2.51
11,O=C(Nc1cccnc1)c1cc(-c2cc(Cl)ccc2O)n[nH]1 [TCMDC-125322],-15.69
12,CC1(C)S(=O)(=O)CC(O)CS1(=O)=O [TCMDC-131669],10.31
13,COc1ccc(CNC2CCCC2)cc1-c1ccc(S(=O)(=O)NCCN2CCCC2)s1 [TCMDC-132299],107.1
14,O=C(Cc1cccnc1)N(Cc1ccc(-c2ccc(CNCc3cccnc3)cn2)cc1)C1CCN(Cc2ccccc2)CC1 [TCMDC-141503],73.31
15,CCN(CC)c1ccc(C(c2ccc(N(CC)CC)cc2)c2ccc([N+](=O)[O-])cc2)cc1 [TCMDC-131286],-67.18
16,O=C(Nc1ccc(Cn2ncc(N3CCCNCC3)c(Cl)c2=O)cc1)Nc1cc(C(F)(F)F)cc(C(F)(F)F)c1 [TCMDC-133327],-39.39
17,Cc1ccc(NC(=O)c2cccc(N3CCN(c4ccncc4)CC3)c2)cc1F [TCMDC-135124],-11.57
18,CCOC(=O)C(C#N)NC(=O)C=Cc1ccccc1 (stereo not drawn) [TCMDC-131634],-4.008
19,CN1CCCN(c2ccnc3cc4c(cc23)N(C(=O)c2ccc(C(F)(F)F)cc2)CC4)CC1 [TCMDC-140243],67.52
20,Cc1[nH]c(C)c(-c2ccc(Oc3ccc(Cl)cc3)cc2)c(=O)c1Br [TCMDC-137420],17.1
21,Cc1cc(NC(=O)NCCN2CCC(NS(=O)(=O)c3ccc(Br)cc3)C2)c2ccccc2n1 (stereo not shown) [TCMDC-136139],5.798
22,COc1ccc2cc(C(=O)Nc3ccc4c(c3)CCN(C3CCC3)CC4)ccc2c1 [TCMDC-136082],-6.595
23,Cc1cccc2[nH]c(-c3ccc(-c4ccc(CN5CCCC5CN)cc4)cc3)nc12 (stereo not drawn) [TCMDC-132999],66.58
24,CN(CCN)Cc1ccc(-c2ccc(-c3nc4ccc(F)cc4[nH]3)s2)cc1 [TCMDC-132819],40.81
25,O=C([C@H]1CCCCN1c1ccc([N+](=O)[O-])c2ccccc12)N1CCN(c2ncccn2)CC1 [TCMDC-135504],-25.11
26,O=C(c1ccco1)N1CCN(c2ccc([N+](=O)[O-])c(NC3CC3)c2)CC1 [TCMDC-125397],97.95

row,SMILES,% Inhibition [%]
1,CC(=O)c1ccc2c(c1)C(NC(=O)c1cccc(Cl)c1Cl)C(CO)C(C)(C)O2 (stereo not drawn) [TCMDC-138988],-12.37
2,COc1ccc(C(=O)NCCCCN2CCC(c3ccc4c(c3OC)CCCC4)CC2)cc1-c1ccc(C(F)(F)F)cc1 [TCMDC-138700],-81.5
3,NCCCNc1nc(Nc2ccc(C(F)(F)F)cc2F)c2c(=O)[nH]ccc2n1 [TCMDC-135056],108.1
4,COc1ccc2ncc(Cl)c(NCC3(O)CCC(NCc4ccc5c(n4)NC(=O)CS5)CC3)c2n1 (stereo not shown) [TCMDC-134671],11.29
5,CC(C)CCN(Cc1cncn1Cc1cccc(Cl)c1)C(=O)c1cncc(-c2ccccc2)c1 [TCMDC-132465],21.61
6,c1cncc(CNc2ncc(-c3ccsc3)c(-c3nccs3)n2)c1 [TCMDC-125368],23.89
7,CN1CCN(c2ccnc3ccc(NC(=O)Nc4ccc(-c5ccncc5)c(C(F)(F)F)c4)cc23)CC1 [TCMDC-139260],40.16
8,Cc1ccc(NC(=O)NC2CCN(c3ccnc4ccccc34)CC2)cc1 [TCMDC-133588],13.19
9,COC(=O)c1ccc(NC(=O)c2ccc(CCN3CCC(c4nc(COCC(F)(F)F)c(-c5ccc(F)cc5)o4)CC3)cc2)cc1 [TCMDC-138133],-17.07
10,Cc1cccc2[nH]c(-c3ccc(-c4ccc(NC(=O)C5CCN(C)CC5)cc4)cc3)nc12 [TCMDC-132182],81.12
11,S=C(NCCc1ccc(Cl)cc1)N1CCC(CN2CCC(c3c[nH]c4ccccc34)CC2)CC1 [TCMDC-140193],39.79
12,O=C(c1ccc(-c2ccc(-c3nc4ccccc4[nH]3)s2)cc1)N1CCCCC1CN1CCC(O)C1 (stereo not shown) [TCMDC-132341],-18.79
13,Cc1cc(N[C@@H](CC(C)C)C(=O)NC2CCCC2)nc(NCCc2ccc(F)cc2)n1 [TCMDC-134791],99.38
14,Nc1cccc(CNCc2ccc(-c3cccc(-c4nc5ccc(F)cc5[nH]4)c3)cc2)c1 [TCMDC-132937],-46.54
15,CCN1CCCC1CNC(=O)c1cc2c(-c3ccc(Cl)cc3)nn(C)c2s1 (stereo not shown) [TCMDC-123579],67.12
16,COc1cccc(CCNCc2ccc(-c3cccc(CNC4CCCC4)c3)cc2)c1 [TCMDC-140493],66.56
17,Clc1cccc(Nc2ccc3c(N4CCCCC4)ncnc3n2)c1 [TCMDC-134937],52.12
18,CC(C)COc1ccc(Cl)cc1Cc1ccc(-c2nc3ccc(N4CCN(C)CC4)cc3[nH]2)o1 [TCMDC-136709],31.86
19,O=C(NC1CCN(Cc2ccccc2)CC1)c1cc(-c2ccncc2)nc2ccc(Cl)cc12 [TCMDC-124995],9.958
20,O=C(/C=C/c1ccc(Cl)c(Cl)c1)NC1CCC(CN2CCC(c3coc4ccccc34)CC2)CC1 (stereo not shown) [TCMDC-140260],-37.97
21,O=C(/C=C/c1ccc(Cl)c(Cl)c1)N1CCC(CCN2CCC(c3nc4ccc(O)cc4[nH]3)CC2)CC1 [TCMDC-140127],-21.57
22,CN(C)CCCOc1cc(NC(=O)Nc2ccc(-c3ccncc3)c3ccccc23)ccc1I [TCMDC-139136],21.74
23,Cc1cc(N[C@@H](Cc2ccccc2)C(=O)NCc2cccc(F)c2)nc(NCCc2ccccc2)n1 [TCMDC-134773],75.65
24,CC(C)(C)c1ccc(NC(=O)Nc2ccc(Cn3ncc(N4CCCNCC4)c(Cl)c3=O)cc2)cc1 [TCMDC-133314],-23.28
